According to PubChem BioAssay (NCATS):
Records with an inconclusive call do not appear. Activity calls are given as the source filed them. Calls follow the shape of the dose curve; as a rule, active = well fitted curve in the direction sought with a large enough effect; inconclusive = small, poorly fitted or top-dose-only effect, or another doubt; inactive = no such curve, though single readings can be large; an effect the other way counts as inactive or inconclusive.

Tests used:
[1] = target: Luciferin 4-monooxygenase (Photinus pyralis) (UniProt P08659); assay: Primary firefly luciferase (FLuc) qHTS assay for identification of artifact compounds. (AID 1845220); also: nearly all actives have a fitted effect of over 60% in size; also: potency is read from the fitted curve at half-maximal effect
How it was run: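 Titrated compounds were incubated 15 min at RT, protected from light, with luciferin and ATP at 10 uM; reaction started with 10 nM FLuc, luminescence imaged at 5 min, and concentration-response fitted by Hill equation.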

[2] = Primary fluorescence-based thiol-reactive (MSTI) qHTS assay for identification of artifact compounds. (AID 1845221); also: nearly all actives have a fitted effect of over 65% in size; also: potency is read from the fitted curve at half-maximal effect
How it was run: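 In PBS pH 7.4 with 2% DMSO, each compound met 4 uM MSTI for one hour at ambient temperature, shielded from light, before fluorescence detection.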

[3] = system: Nanoluciferase (engineered Oplophorus gracilirostris luciferase); assay: Primary Nanoluciferase (NLuc) qHTS assay for identification of artifact compounds. (AID 1845222); also: potency is read from the fitted curve at half-maximal effect
How it was run: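 qHTS format, against NLuc in S16 cell-conditioned medium. Nano-Glo substrate 1:100 was added after 15 min at room temperature. Luminescence was taken after a further 5 min.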

[4] = Primary redox qHTS assay for identification of artifact compounds. (AID 1845223)
How it was run: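 Redox-cycling detection via DTT (250 uM final) oxidation coupled to Amplex Red (25 uM)/HRP (250 mU/mL) in HBSS. 15 min preincubation plus 30 min after DTT, room temperature. Ex/Em 525/598 nm; 4-parameter Hill fit against DMSO and 10 uM DA3003.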

[5] = target: Cytochrome P450 3A4 (Homo sapiens) (UniProt P08684); assay: qHTS for inhibitors of CYP3A4 against the NCATS DSHEA and TCM libraries (AID 1919971);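 also: inhibition lowers luminescence from luciferin made by CYP3A4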
How it was run: (§1)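 Concentration-response screening with isoform-matched pro-luciferin substrates. The CYP reaction was initiated by NADPH regenerating solution and ran 30-45 min in darkness at room temperature.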

[6] = target: Cytochrome P450 2D6 (Homo sapiens) (UniProt P10635); assay: qHTS for inhibitors of CYP2D6 against the NCATS DSHEA and TCM libraries (AID 1919972)
How it was run: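 CYP2D6 enzyme with pro-luciferin substrate in manufacturer buffer (typically 100 mM KPO4), preincubated 15 min RT with substances (most at 19.5 nM upward); NADPH regeneration system (1x) started 30–45 min RT reaction; P450-Glo luminescence read after 30 min; quinidine as intraplate control.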

[7] = target: Cytochrome P450 2C9 (Homo sapiens) (UniProt P11712); assay: qHTS for inhibitors of CYP2C9 against the NCATS DSHEA and TCM libraries (AID 1919973);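 also: luminogenic pro-luciferin CYP2C9 substrate turned into luciferin with NADPH regeneration; series mostly up to about 34 µM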
How it was run: as §1

[8] = target: Cytochrome P450 2C19 (Homo sapiens) (UniProt P33261); assay: qHTS for inhibitors of CYP2C19 against the NCATS DSHEA and TCM libraries (AID 1919974);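 also: luminescence from luciferin released by CYP2C19 oxidation of a pro-luciferin substrate; potency is read from the fitted curve at half-maximal effect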
How it was run: as §1

[9] = KB-3-1 P-gp reporter qHTS against the NCATS DSHEA and TCM libraries (AID 1919975)
How it was run: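 Cell viability qHTS: 500 KB-3-1 cells/well, substances in titration, ~72 h, 37C; luminescent CellTiter-Glo read.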

[10] = target: Cytochrome P450 1A2 (Homo sapiens) (UniProt P05177); assay: qHTS for inhibitors of CYPIA2 against the NCATS DSHEA and TCM libraries (AID 1919976); also: potency is read from the fitted curve at half-maximal effect
Description: Assay Development and Screening Technology Laboratory (ADST)
National Center for Advancing Translational Sciences (NCATS), Rockville, MD
National Institute of Health (NIH), Bethesda, Maryland
Dietary Supplements and Natural Products have minor oversight of their safety and efficacy. We assembled a collection of Dietary Supplements and Natural Products (DSNP) as well as Traditional Chinese Medicinal (TCM) Plant extracts, which were screened against an in vitro panel of assays, including a liver cytochrome p450 enzyme panel, CAR/PXR signaling pathways, and P-gp transporter assays, to assess their activity. This pipeline facilitated the interrogation of Natural Product-Drug Interaction (NaPDI) through prominent metabolizing pathways. In addition, we compared the activity profiles of the DSNP/TCM substances with those of an approved drug collection. Many of the approved drugs have well-annotated mechanisms of action (MOA) while the MOAs for most of the DSNP and TCM samples remain unknown. […] Overall, we highlight four significant bioactivity profiles (measured by p-values) as examples of this prediction. […] To profile potential P-gp activity, a differential cell viability was measured against two cell lines: a parental KB-3-1 human cervical adenocarcinoma cell line and the drug-resistant subline KB-8-5-11 that overexpresses P-gp. […]
9; Read; Luminescence; ViewLux plate reader. […]

Measured: Potency

Chain of Cytochrome P450 2C9 (Homo sapiens) (P11712 whole entry, looked up): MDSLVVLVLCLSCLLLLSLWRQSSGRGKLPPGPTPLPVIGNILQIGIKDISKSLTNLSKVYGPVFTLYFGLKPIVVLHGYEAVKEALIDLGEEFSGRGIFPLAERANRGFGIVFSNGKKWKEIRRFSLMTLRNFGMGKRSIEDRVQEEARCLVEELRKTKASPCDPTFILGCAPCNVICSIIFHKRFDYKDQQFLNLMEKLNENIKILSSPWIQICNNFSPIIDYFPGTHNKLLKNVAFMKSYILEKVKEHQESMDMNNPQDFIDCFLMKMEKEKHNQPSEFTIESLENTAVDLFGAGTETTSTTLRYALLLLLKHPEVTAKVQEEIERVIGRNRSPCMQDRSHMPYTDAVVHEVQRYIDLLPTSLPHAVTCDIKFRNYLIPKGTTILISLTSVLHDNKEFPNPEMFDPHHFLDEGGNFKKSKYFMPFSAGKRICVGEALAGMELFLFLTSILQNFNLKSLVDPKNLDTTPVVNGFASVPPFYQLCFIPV
Chain of Cytochrome P450 3A4 (Homo sapiens) (P08684 whole entry, looked up, canonical isoform): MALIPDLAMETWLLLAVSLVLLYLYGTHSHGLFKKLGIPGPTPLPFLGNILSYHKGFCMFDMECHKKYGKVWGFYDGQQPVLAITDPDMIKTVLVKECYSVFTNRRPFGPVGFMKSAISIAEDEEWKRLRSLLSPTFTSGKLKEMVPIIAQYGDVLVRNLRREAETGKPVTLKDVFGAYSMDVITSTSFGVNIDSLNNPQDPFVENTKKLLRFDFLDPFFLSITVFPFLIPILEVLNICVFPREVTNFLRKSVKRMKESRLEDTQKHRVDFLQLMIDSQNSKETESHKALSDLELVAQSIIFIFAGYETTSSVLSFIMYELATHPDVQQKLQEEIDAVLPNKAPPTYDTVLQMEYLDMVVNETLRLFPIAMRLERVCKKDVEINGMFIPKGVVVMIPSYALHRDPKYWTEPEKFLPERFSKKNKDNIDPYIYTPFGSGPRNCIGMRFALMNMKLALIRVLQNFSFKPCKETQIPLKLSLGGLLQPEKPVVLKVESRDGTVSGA
Chain of Cytochrome P450 2C19 (Homo sapiens) (P33261 whole entry, looked up): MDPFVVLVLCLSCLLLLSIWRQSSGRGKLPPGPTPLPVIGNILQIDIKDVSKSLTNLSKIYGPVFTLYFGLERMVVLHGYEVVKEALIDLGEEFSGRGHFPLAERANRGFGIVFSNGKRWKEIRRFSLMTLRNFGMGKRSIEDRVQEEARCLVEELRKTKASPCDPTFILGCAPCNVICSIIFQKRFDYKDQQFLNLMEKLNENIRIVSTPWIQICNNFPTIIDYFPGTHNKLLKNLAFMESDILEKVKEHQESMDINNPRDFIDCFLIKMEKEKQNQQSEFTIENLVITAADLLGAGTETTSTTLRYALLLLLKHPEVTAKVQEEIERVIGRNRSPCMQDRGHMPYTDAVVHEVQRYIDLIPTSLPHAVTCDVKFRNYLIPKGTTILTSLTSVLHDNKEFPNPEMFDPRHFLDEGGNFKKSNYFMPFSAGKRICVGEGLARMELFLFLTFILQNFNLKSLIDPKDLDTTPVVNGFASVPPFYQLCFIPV
Chain of Cytochrome P450 2D6 (Homo sapiens) (P10635 whole entry, looked up): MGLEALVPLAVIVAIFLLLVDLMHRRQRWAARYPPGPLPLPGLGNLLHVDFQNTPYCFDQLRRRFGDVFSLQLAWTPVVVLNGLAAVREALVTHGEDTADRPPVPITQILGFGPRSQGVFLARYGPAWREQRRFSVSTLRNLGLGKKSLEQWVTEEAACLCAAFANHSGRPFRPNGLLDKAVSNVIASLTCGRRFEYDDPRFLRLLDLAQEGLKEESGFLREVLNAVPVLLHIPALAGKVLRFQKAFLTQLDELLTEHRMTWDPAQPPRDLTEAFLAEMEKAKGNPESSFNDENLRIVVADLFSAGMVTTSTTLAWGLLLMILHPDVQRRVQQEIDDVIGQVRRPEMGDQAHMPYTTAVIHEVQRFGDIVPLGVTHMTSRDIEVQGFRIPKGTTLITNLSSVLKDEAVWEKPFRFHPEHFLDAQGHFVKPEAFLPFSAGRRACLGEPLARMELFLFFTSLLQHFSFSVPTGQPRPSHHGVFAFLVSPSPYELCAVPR
Chain of Cytochrome P450 1A2 (Homo sapiens) (P05177 whole entry, looked up): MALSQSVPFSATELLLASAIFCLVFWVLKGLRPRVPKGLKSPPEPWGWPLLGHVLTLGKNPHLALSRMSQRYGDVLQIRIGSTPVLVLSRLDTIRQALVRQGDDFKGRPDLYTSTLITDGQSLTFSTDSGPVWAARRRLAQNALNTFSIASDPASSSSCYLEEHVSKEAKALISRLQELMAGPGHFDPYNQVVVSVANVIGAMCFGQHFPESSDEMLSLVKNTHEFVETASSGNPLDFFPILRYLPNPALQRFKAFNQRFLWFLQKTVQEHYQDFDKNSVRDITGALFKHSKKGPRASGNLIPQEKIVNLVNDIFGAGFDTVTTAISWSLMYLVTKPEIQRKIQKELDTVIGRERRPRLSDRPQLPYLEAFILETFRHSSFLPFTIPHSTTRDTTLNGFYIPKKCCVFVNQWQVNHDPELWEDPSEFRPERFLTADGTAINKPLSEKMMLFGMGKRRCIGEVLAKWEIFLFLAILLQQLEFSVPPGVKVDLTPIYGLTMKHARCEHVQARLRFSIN

O=C1NC2CCCCN2C12CCN(CCCN1c3ccccc3CCc3ccc(Cl)cc31)CC2 (stereo not given)
inactive: [1] | [2] | [3]

C[C@H](CN1CCCC1)C(=O)c1ccc(C(F)(F)F)cc1
inactive: [1] | [2] | [3] | [4]

CN1CCC(N(Cc2cccs2)c2ccccc2)CC1
inactive: [1] | [2] | [3] | [4]

COc1cc(C(=O)OC(COCCC(C)C)CN2CCOCC2)cc(OC)c1OC (stereo not given)
inactive: [1] | [2] | [3] | [4]

CCCCCOc1ccc(C2SC(=O)NC2=O)cc1OCC (stereo not given)
inactive: [1] | [2] | [3] | [4]

CC(C)N(CCC(=O)c1ccc2ccccc2c1)Cc1ccccc1
active: [3] 1.2 µM
inactive: [1] | [2] | [4]

CCN1C(=O)c2ccccc2C1Nc1ccc(OCCN2CCCCC2)cc1 (stereo not given)
inactive: [1] | [2] | [3] | [4]

Cc1ccccc1C(=O)N1CC/C(=N\OS(=O)(=O)O)c2ccc(Cl)cc21
active: [3] 26.9 µM
inactive: [1] | [2] | [4]

CC1CN(c2cc3c(cc2F)c(=O)c(C(=O)O)cn3-c2ccc(F)cc2F)CCN1 (stereo not given)
inactive: [1] | [2] | [3] | [4]

CC(C(=O)O)c1ccc(/C=C2\CCCCC2=O)cc1 (stereo not given)
active: [1] 23.9 µM
inactive: [2] | [3] | [4]

CCc1cc(S(=O)(=O)O)c2cc(C(C)C)cccc1-2
active: [2] 0.844 µM
inactive: [1] | [3] | [4]

O=C(NN1CCCC1)NS(=O)(=O)c1ccc(Cl)cc1
inactive: [1] | [2] | [3] | [4]

O=C(O)CNC(=O)CNC(=O)CNC(=O)CSC(=O)c1ccccc1
inactive: [1] | [2] | [3] | [4]

CC(=O)O[C@@H]1C(=O)O[C@@H]2[C@H]1OC(=O)[C@@H]2OC(C)=O
inactive: [1] | [2] | [3] | [4]

CCOC(=O)Cn1cccc1-c1nc(-c2ccc(OC)cc2)c(-c2ccc(OC)cc2)s1
inactive: [1] | [2] | [3] | [4]

CCOC(=O)c1ccc(NC(=O)CN2CCCCC2)cc1
inactive: [1] | [2] | [3] | [4]

Nc1c(NC/C=C\COc2cc(CN3CCCCC3)ccn2)c(=O)c1=O
inactive: [1] | [2] | [3] | [4]

O=C(CCC1CCN(Cc2ccccc2)CC1)c1ccc2c(c1)NCCCC2
inactive: [1] | [2] | [3] | [4]

C=CCOc1cc(Cl)ccc1C(=O)NCCN(CC)CC
inactive: [1] | [2] | [3] | [4]

CO[C@]1(NC(=O)CSC(F)F)C(=O)N2C(C(=O)O)=C(CSc3nnnn3CCO)CO[C@H]21
inactive: [1] | [2] | [3] | [4]

CCN(CC)CCOc1ccc(/C(=C(\Cl)c2ccccc2)c2ccccc2)cc1
inactive: [1] | [2] | [3] | [4]

CN(C)c1cc2c(Nc3ccc4c(cnn4Cc4ccccc4)c3)ncnc2cn1
inactive: [1] | [3]

CO/N=C(/C(=O)N[C@@H]1C(=O)N2C(C(=O)O)=C(Cn3nnc(C)n3)CS[C@H]12)c1csc(N)n1
inactive: [1] | [2] | [3] | [4]

Brc1ccc([C@H]2CN3CCSC3=N2)cc1
inactive: [1] | [2] | [3] | [4]

Nc1ncnc2n[nH]c(Nc3ccc(F)cc3)c12
inactive: [1] | [3] | [4]

O=C1[C@@H]2[C@H]3CC[C@H](C3)[C@@H]2C(=O)N1CCCCN1CCN(c2ncccn2)CC1
inactive: [1] | [2] | [3] | [4]

CC[N+]1(CC)CCC(=C(c2ccccc2)c2ccccc2)C1C (stereo not given)
inactive: [1] | [2] | [3] | [4]

Clc1ccc2c(c1)N=C(N1CCNCC1)c1ccccc1N2
inactive: [1] | [3] | [4]

COC(=O)C1=C(C)NC(COC(N)=O)=C(C(=O)OC(C)C)C1c1cccc(Cl)c1Cl (stereo not given)
inactive: [1] | [2] | [4]

O=C1NC(c2cccc([N+](=O)[O-])c2)=CCN1c1ccccc1O
inactive: [1] | [3]

CN1[C@@H]2CC[C@H]1CC(NC(=O)n1c(=O)[nH]c3ccccc31)C2 (stereo not given in full)
inactive: [1] | [2] | [3] | [4]

O=C(O)CCCC[C@@H]1SC[C@@H]2NC(=O)N[C@@H]21
inactive: [5] | [6] | [7] | [9]
active: [8] 3.55 µM | [10] 3.98 µM

COc1cc(NS(=O)(=O)c2ccc(N)cc2)nc(C)n1
inactive: [1] | [2] | [3] | [4]

OC1(c2ccc(Cl)c(C(F)(F)F)c2)CCN(CCCC(c2ccc(F)cc2)c2ccc(F)cc2)CC1
inactive: [1] | [2] | [3] | [4]
